Screens deposited in PubChem BioAssay by several laboratories.
Shown are actives, neighbours in structure and some others; about 3.7% of the full set was active somewhere.
tim23-1 inh = inhibits growth of tim23-1 mutant yeast; S. cerevisiae tim23-1 growth, BacTiter-Glo luminescence, 24 h; inhibition, % at 20 µM; 330,000 compounds, 1.3% hits;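 active = growth inhibition of the mutant yeast at or above 50%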;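 note: temperature-sensitive mutant grown at 25 °C; plate controls were DMSO-treated mutant yeast for no effect and medium wells lacking yeast for full effect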
PfHsp90 set2 = reduces growth (ATP signal) of yeast expressing P. falciparum Hsp90 | S. cerevisiae expressing PfHsp90, BacTiter-Glo ATP, 48 h; yeast lacking PDR1 and PDR3 efflux regulators | inhibition, % at 9.4 µM | 310,000 compounds, 0.32% hits | AID 504621;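 active = every replicate shows inhibition above about 80%, whatever the replicate mean, limit read from the data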;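 note: 0% = DMSO neutral controls and 100% = 20 µM radicicol positive controls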
NALP3 yeast inh = NALP3 inhibition in yeast | Yeast reconstituted NLRP3/ASC/caspase-1, beta-gal luminescence, 24 h | inhibition, % at 10 µM | 330,000 compounds, 0.39% hits;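 active = inhibition of 50% or more; inactive = inhibition below 50%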;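 note: plate controls were induced DMSO wells for no effect and uninduced yeast grown without galactose for full effect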
TIM10 inh = TIM10 yeast growth inhibition; S. cerevisiae TIM10 strain growth, BacTiter-Glo luminescence, 24 h; inhibition, % at 10 µM; AID 463195; 330,000 compounds, 1.4% hits;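 active = inhibition of 40% or more at the single tested concentration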;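 note: wild-type TIM10 isogenic control strain grown at permissive 25 °C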
tim10-1 inh = tim10-1 yeast growth inhibition. S. cerevisiae tim10-1 ts strain growth, BacTiter-Glo, 24 h. inhibition, % at 20 µM. 330,000 compounds, 2.2% hits;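 active = inhibition of at least 40%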;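 note: mutant grown at 25 °C; 0% = DMSO wells with yeast and 100% = wells holding no yeast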
tim10 confirm = TIM10 yeast growth inhibition, confirmed. shares compounds with TIM10 inh. S. cerevisiae tim10 strain growth, BacTiter-Glo luminescence, 24 h. inhibition, % at 10 µM. 4,600 compounds, 63% hits;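 active = inhibition of yeast growth at or above a set limit in either of two replicates at 10 µM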;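 note: this counterscreen used the strain with wild-type TIM10; 0% = yeast with DMSO and 100% = medium wells lacking yeast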
* hit, by the source's call; / = no result shown.

SMILES	tim23-1 inh	PfHsp90 set2	NALP3 yeast inh	TIM10 inh	tim10-1 inh	tim10 confirm
COc1ccc(C(=O)Nc2ccc3c(c2)nc2n3CCSC2)cc1	35	/	12	51*	11	42*
CCOC(=O)C1=C(C)NC(=O)NC1c1ccc(-c2ccc(Cl)cc2)o1 (stereo not drawn)	16	-3	7	13	16	/
O=C(CCOc1ccccc1)Nc1ccnn1C1CCN(Cc2ccccc2)CC1	3	5	5	0	-9	/
COc1cccc(NC(=O)c2cc3ccccc3cc2OC)c1	24	-19	18	-13	-58	/
O=[N+]([O-])c1cc(Cl)cc(/C=N\Nc2ccccn2)c1O	44	/	28	41*	16	28
O=C(NCCCn1ccnc1)c1ccc(OCC(F)(F)F)cc1	-3	-2	-1	4	7	/
COc1ccccc1C(=O)NNC(=O)c1cccc(C)c1	6	-14	19	-4	0	/
CCOC(=O)N/N=C/c1ccccc1OCc1ccc(Cl)cc1	47	-7	29	44*	32	33*
Cc1c(C(=O)NCc2ccc(F)cc2)c(-c2ccccc2)nn1-c1ccccc1	26	4	13	43*	28	37*
O=C1c2ccccc2C(=O)C1c1ccc2ccccc2n1	26	/	15	58*	31	46*
CC(C)COP(=O)(c1ccc(N(C)C)cc1)C(O)c1ccc(Br)cc1 (stereo not drawn)	26	3	3	42*	27	35*
O=C(C#Cc1cccc([N+](=O)[O-])c1)c1ccccc1	-20	137*	-49	80*	29	83*
O=C1c2ccccc2-c2nnc(-c3ccc(O)cc3)cc21	17	9	23	50*	27	31*
CCOc1ccc(N/C(N)=N/c2nc(C)cc(C)n2)cc1	-24	-13	2	-5	-19	/
CCCC(=O)Nc1ccccc1Sc1ncnc2scc(-c3ccccc3)c12	47	-20	16	47*	28	51*
O=C(Nc1ccccc1N1CCN(C(=O)c2ccc(Cl)cc2)CC1)c1cc2ccccc2o1	4	-10	0	19	27	/
O=C(NCc1ccc(Cl)cc1)c1ccc(Br)o1	13	2	19	68*	-24	-40
c1ccc(-c2noc(CN3CCN(c4ccccc4)CC3)n2)cc1	23	8	2	0	5	/
O=C(Cc1cccs1)N(Cc1ccco1)C1(C(=O)NC2CCCCC2)CCCCC1	21	-12	1	43*	28	10
NNc1nc2c(-c3ccc(Cl)cc3)nnn2c2ccccc12	21	24	-2	69*	22	70*
CCOc1ccccc1NC(=O)C(OC(=O)c1ccc(CC)cc1)c1ccccc1 (stereo not drawn)	20	-31	7	29	19	/
CCc1ccc(N2CC(C(=O)OCC(=O)Nc3ccc(C(C)=O)cc3)CC2=O)cc1 (stereo not drawn)	9	11	14	-5	3	/
Cc1ccc(NC(=S)Nc2ccc(OC(F)F)c(Cl)c2)cc1F	40	12	22	42*	37	36*
CCCc1nnc(SCC(=O)N2CCCCC2)n1CC1CCCO1 (stereo not drawn)	9	28	13	2	-1	/
CSc1nc2sc3c(c2c(=S)[nH]1)CC(C)(C)OC3	40	-24	12	43*	37	44*
SMILES	tim23-1 inh	PfHsp90 set2	NALP3 yeast inh	TIM10 inh	tim10-1 inh	tim10 confirm
COc1cccc(-c2nc(C(=O)NCCCN3CCOCC3)cc3c2[nH]c2ccccc23)c1	31	-4	6	18	26	/
O=[N+]([O-])c1ccc(NC(=S)NCc2ccc(F)cc2)cc1	41	-2	44	42*	36	42*
COc1c2c(nc3occc13)C(CC=C(C)C)(OC)C(OC(C)=O)CC2 (stereo not drawn)	36	-6	13	46*	35	-17
COc1ccc(-c2cc(=NC(CC(C)C)C(=O)O)c3cc(C)ccc3o2)cc1 (stereo not drawn)	29	0	20	61*	31	44*
CC(C)NC(=S)NC(c1ccccc1)(c1ccccc1)c1ccccc1	44	-6	-30	45*	34	49*
O=C(COc1ccc(Cl)cc1)N1CCN(c2ccc([N+](=O)[O-])c(N3CCCCC3)c2)CC1	38	-49	15	42*	39	25
CC(=O)Nc1cc(C)nn1-c1nc(C)cc(C)n1	2	11	-2	-15	9	/
CC(CCc1ccc(O)cc1)NCc1ccc(Br)cc1 (stereo not drawn)	5	-17	28	-1	23	/
